Rows were chosen to be rich in hits. Some 2.4% of all compounds tested hit in one or more screens of this group.
SENP7 block – SENP7 protease inhibitors, primary screen, biochemical, luminescence, uHTS; hit rate 1.5% among 330,000; Sentrin-specific protease 7 (Homo sapiens), Q9BQF6; recombinant SENP7, Z-RLRGG-aminoluciferin luminescence, 40 min; inhibition, % at 5 µM;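 active = inhibition above about 50% at the single test dose, limit read from the data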;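 note: plate controls were DMSO with enzyme for no effect and no enzyme buffer wells for full effect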
Target sequence (Q9BQF6 706-1050 limits assumed): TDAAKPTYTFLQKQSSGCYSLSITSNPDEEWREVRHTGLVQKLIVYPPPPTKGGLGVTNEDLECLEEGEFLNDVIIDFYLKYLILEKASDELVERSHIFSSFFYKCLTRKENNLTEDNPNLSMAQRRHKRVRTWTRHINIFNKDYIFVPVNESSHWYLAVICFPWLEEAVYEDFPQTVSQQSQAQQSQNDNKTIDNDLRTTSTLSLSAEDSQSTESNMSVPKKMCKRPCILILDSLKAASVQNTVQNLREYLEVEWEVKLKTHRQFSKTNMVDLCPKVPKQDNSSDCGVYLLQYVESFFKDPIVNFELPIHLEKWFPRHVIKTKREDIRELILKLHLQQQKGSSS
SENP8 block-1 – SENP8 protease inhibitors, primary screen, biochemical, luminescence. purified SENP8, Z-RLRGG-aminoluciferin cleavage. AID 2540, 2010. hit rate 1.2% among 330,000. Sentrin-specific protease 8 (Homo sapiens), Q96LD8. inhibition, % at 10 µM; in the data active = inhibition above about 50%
SENP6 block – SENP6 protease inhibitors, primary screen, biochemical, luminescence, uHTS | Sentrin-specific protease 6 (Homo sapiens), Q9GZR1 | Recombinant SENP6 catalytic domain, aminoluciferin luminescence | inhibition, % at 10 µM | hit rate 1.8% among 330,000 | AID 2599, 2010;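 active = inhibition above about 50% at the single tested dose, limit read from the data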;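 note: plate controls were DMSO wells with enzyme for no effect and DMSO wells lacking enzyme for full effect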
SENP8 block-2 – human SENP8 protease inhibitors, primary screen, biochemical, fluorescence, Nedd8 protein substrate, uHTS | recombinant SENP8 | inhibition, % at 20 µM | hit rate 0.64% among 360,000; in the data active = inhibition mostly above about 40%, no sharp cut-off; inactive = mostly below about 27%
Platelet DG rel – inhibitors of platelet dense granule secretion, primary screen, cell-based, MLPCN, human platelets. human platelet-rich plasma, SFLLRN dense granule ATP release, luminescence. inhibition, %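 (compounds screened at 7.5 µM in platelet-rich plasma)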. hit rate 0.22% among 300,000;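 active = mean replicate score, as percent of positive control, at or above 50; inconclusive = mean below 50 but at least one replicate at or above 50; inactive = mean and every replicate below 50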
SENP8 confirm – SENP8 protease inhibitors, retest, confirmation, biochemical, luminescence, single concentration; AID 488912, 2010; shares compounds with SENP7 block; hit rate 40% among 6,200; Recombinant SENP8, Z-RLRGG-aminoluciferin luminescence, 60 min; inhibition, % at 12.5 µM;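 active = mean inhibition across replicates above about 50%, limit read from the data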
SENP6 confirm – SENP6 protease inhibitors, confirmation, biochemical, luminescence, single concentration | shares compounds with SENP7 block | recombinant SENP6, Z-RLRGG-aminoluciferin luminescence | inhibition, % at 12.5 µM | hit rate 58% among 6,200 | AID 488915, 2010
SENP7 confirm – SENP7 protease inhibitors, retest, confirmation, biochemical, luminescence, single concentration; shares compounds with SENP7 block; recombinant SENP7, Z-RLRGG-aminoluciferin luminescence, 40 min; inhibition, % at 12.5 µM; hit rate 69% among 6,200; AID 488917, 2010
Casp3 select – caspase-3 protease inhibitors, confirmation, selectivity assay for SENP inhibitor project, biochemical, single concentration; shares compounds with SENP7 block; AID 488918, 2010; inhibition, % at 12.5 µM; purified caspase-3, Z-DEVD-aminoluciferin luminescence, 60 min; hit rate 60% among 6,200;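 active = mean inhibition above about 50%, limit read from the data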;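 note: plate controls were enzyme with DMSO for no effect and wells without caspase-3 for full effect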
Target sequence (P42574 28-227 limits assumed): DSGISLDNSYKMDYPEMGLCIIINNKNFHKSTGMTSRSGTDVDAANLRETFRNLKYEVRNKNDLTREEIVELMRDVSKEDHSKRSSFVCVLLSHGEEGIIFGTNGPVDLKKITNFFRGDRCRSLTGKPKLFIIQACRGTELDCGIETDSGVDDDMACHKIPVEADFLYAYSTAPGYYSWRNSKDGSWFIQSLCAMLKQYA
Luc interf – interferes with luciferase luminescence in SENP counter-screen; shares compounds with SENP7 block; Pre-incubated SENP8/Z-RLRGG-aminoluciferin, luciferase luminescence interference; inhibition, % at 12.5 µM; hit rate 39% among 6,200; AID 488919;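 active = mean inhibition above about 50% when retested at one dose, limit read from the data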;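 note: plate controls were DMSO wells with completed reaction for no effect and substrate without enzyme for full effect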
Active calls of the source: *; ? = inconclusive; · = no result shown.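 Rule for the calls, unless noted: active = mean inhibition above about 50% in the one-dose retest (limit read from the data); inactive = the rest.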

SMILES	SENP7 block	SENP8 block-1	SENP6 block	SENP8 block-2	Platelet DG rel	SENP8 confirm	SENP6 confirm	SENP7 confirm	Casp3 select	Luc interf
CCC(=NCc1ccco1)c1c(C(F)(F)F)[nH]n(-c2nc3ccccc3s2)c1=O	95.8*	88.5*	95.6*	2.7	-2.0	72.9*	70.4*	90.3*	89.7*	81.0*
CCO/C=C1/C(=O)N(c2ccc(OC)cc2)C(=O)c2ccccc21	26.2	5.7	62.6*	-351.2	8.3	26.4	70.2*	35.8	24.7	-1.8
O=C(NCc1ccccc1)C(=O)c1cn(CC(=O)N2CCOCC2)c2ccccc12	54.8*	-12.9	-8.5	-44.7	1.2	-6.2	-1.7	3.5	5.1	-3.9
CNC(=O)COC(=O)c1ccc(-c2nc3ccccc3s2)s1	97.2*	92.8*	96.9*	-282.1	34.5	25.9	31.2	50.6*	51.9*	32.5
O=S(=O)(c1c(Cl)cc(Br)cc1Cl)N1CCN(C(=S)NC2CC2)CC1	-9.1	2.7	-4.5	9.6	·	·	·	·	·	·
O=C(C1CC(c2ccccc2O)=NO1)N1CCCCC1 (configuration not stated)	73.6*	-4.3	-16.9	3.4	-0.3	-10.8	-6.6	-12.9	7.7	7.3
O=C(CCCN1C(=O)c2cccc3cccc(c23)C1=O)NCc1cccs1	-2.1	-2.1	-0.1	-167.5	-1.5	·	·	·	·	·
CCCSc1nn2c(=O)c3ccccc3nc2s1	45.2	36.7	63.6*	7.2	-2.0	67.2*	65.1*	88.9*	82.7*	64.7*
Cc1onc(C(=O)Nc2ccc(OC(F)(F)F)cc2)c1[N+](=O)[O-]	5.7	0.9	-5.7	4.0	6.7	·	·	·	·	·
COc1ccc(CN2CCCCC2C(=O)Nc2ccc(OC)c(OC)c2)cc1OC (configuration not stated)	1.0	-7.5	3.8	10.2	-5.3	·	·	·	·	·
O=C(Nc1ccccc1C(=O)O)c1ccc(NC(=O)C2CC2)cc1	49.7	60.8*	67.5*	-3.4	2.8	75.8*	75.0*	93.6*	88.2*	83.2*
CN(C)c1ccc(C=Nc2ccccc2)cc1	-3.2	-5.8	-10.8	-0.2	3.7	·	·	·	·	·
CN(C)c1ccc(N=Nc2nccs2)cc1	·	·	·	36.9	·	·	·	·	·	·
Cc1cc(Br)cc(C=Nc2ccc(N3CCOCC3)cc2)c1O	72.7*	-6.5	29.2	37.2	0.5	11.6	12.3	-0.6	28.7	2.9
N#Cc1ccccc1COC(=O)c1ccc2c(c1)OCCO2	28.0	31.3	61.4*	5.3	·	59.2*	52.0*	78.0*	42.7	37.4
Cc1ccc(COc2ccc3c(c2)OCO3)cc1	86.2*	75.5*	90.9*	7.2	0.1	48.5	84.9*	97.9*	70.3*	31.3
O=c1c(O)c(-c2ccccc2)oc2cc(O)cc(O)c12	-8.1	10.3	17.0	36.5	·	·	·	·	·	·
COc1cccc(-c2c(C(=O)N/N=C/c3ccc(C)s3)nnn2-c2nonc2N)c1	4.0	-3.8	7.0	-74.5	24.2	·	·	·	·	·
COc1ccc2cc(-c3ccccc3F)ncc2c1	99.8*	96.6*	97.4*	-119.2	·	98.3*	99.2*	102.8*	96.3*	96.8*
O=C(OCCN1CCOCC1)c1ccc(Cl)cc1Cl	0.9	4.2	6.1	24.8	-2.9	·	·	·	·	·
O=C(Nc1ccccc1C(=O)NCCCN1CCOCC1)c1ccc(F)cc1F	0.3	-13.2	-15.6	3.6	-6.5	·	·	·	·	·
O=C(N/N=C/c1ccncc1)c1cccc(S(=O)(=O)Nc2ccc(Cl)cc2)c1	3.6	-0.8	17.0	7.3	-45.9	·	·	·	·	·
Cc1ccc(N/C=C/C(=O)c2cccs2)cc1	93.2*	94.2*	92.8*	-163.3	51.6*	79.3*	97.2*	101.2*	95.0*	69.8*
Cc1ccc(CS(=O)(=O)c2ccccc2-c2nnc(-c3ccc(Cl)cc3)o2)cc1	-10.2	0.1	16.7	-4.7	-2.5	·	·	·	·	·
COc1cc(/C=C(\C#N)c2nc3ccccc3[nH]2)ccc1Oc1ccc([N+](=O)[O-])cn1	8.7	-5.7	-11.7	-273.2	-1.4	·	·	·	·	·
SMILES	SENP7 block	SENP8 block-1	SENP6 block	SENP8 block-2	Platelet DG rel	SENP8 confirm	SENP6 confirm	SENP7 confirm	Casp3 select	Luc interf
CSCC[C@H](NC(=O)[C@@H]1Cc2ccccc2CN1)C(=O)Nc1ccc2c(c1)OCCO2	-6.2	-3.2	7.0	-0.1	13.8	·	·	·	·	·
CCOC(=O)C1CCN(c2c(NCc3ccc(C(=O)Nc4ccc(C)cc4)cc3)c(=O)c2=O)CC1	9.0	1.7	-11.6	21.4	4.1	·	·	·	·	·
NC(=O)c1c(NC(=O)c2ccccc2)sc2c1CCC2	12.1	40.8	57.2*	-126.2	3.8	-5.4	14.7	83.0*	41.6	-0.4
CC(=O)N1CCN(S(=O)(=O)c2cccc(C(=O)NNC(=O)c3ccc(Br)cc3)c2)CC1	·	·	·	5.4	·	·	·	·	·	·
COc1ccc(Cl)cc1-c1nc(-c2ccc(Br)o2)no1	1.7	-0.7	-24.2	-13.4	4.3	·	·	·	·	·
CCOC(=O)C1(Cc2cccc(F)c2)CCN(Cc2c(C)nn(CC)c2C)CC1	7.0	0.7	-5.6	15.6	4.2	·	·	·	·	·
COc1ccc(C(=O)Nc2cc(C)on2)c(OC)c1	1.0	0.2	-9.0	3.2	-3.7	·	·	·	·	·
CC(C)(C)c1ccc(C(=O)c2cn[nH]c2-c2ccccc2O)cc1	6.7	-5.3	-0.1	10.7	-3.7	·	·	·	·	·
O=c1c(O)c(-c2cc(O)c(O)c(O)c2)oc2cc(O)cc(O)c12	3.4	4.0	13.3	38.9*	·	·	·	·	·	·
O=C(Nc1ccccn1)c1ccc2ccccc2n1	89.2*	79.9*	90.1*	9.6	6.3	-3.7	84.6*	97.2*	86.0*	85.1*
Cc1cccc(/C=N/Nc2ccc3ccccc3n2)c1	5.2	96.1*	91.9*	-406.8	0.0	-5.6	100.7*	104.0*	98.2*	75.2*
Cc1cc2cc(C#N)c(SCC(=O)Nc3nonc3C)nc2cc1C	-2.6	-4.7	99.2*	-36.5	0.5	-25.7	-19.8	-10.2	-10.1	-5.4
